Screens as filed in PubChem.
In the library only some 0.78% were active in any assay of this set; here they are far more common.
V-ATPase pH: yeast V-ATPase proton transport regulation by pHLuorin | actives 0.37% (n = 350,000) | S. cerevisiae, pHLuorin cytosolic pH fluorescence | response, % at 10 µM; in the data active means response mostly above about 7.3%, no sharp cut-off; inactive means mostly below about 5.4%; further: actives read high
CR mimetic SO: lowers age-related superoxide in aged yeast cells; S. cerevisiae aged cells, superoxide DHE fluorescence; hits give low values; superoxide response (% of plate mean), % at 10 µM; actives 0.18% (n = 330,000); AID 2690;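 active means superoxide response under a set limit, about three screen SD below normal, cut at about 65% in these data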;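 further: yeast aged for seven days with compound at 30 °C before DHE staining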
PKA-R1A act: PKA-R1A complex activation; P00514+P68181; PKA-R1A dissociation, Cy5-IP20 fluorescence polarization; scaled: DMSO 0%, 113 µM cGMP 100%; activation, % at 11.4 µM; actives 0.083% (n = 340,000); AID 504707;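 active means percent activation above the mean of all tested compounds plus 3 SD, cut at about 19% in these data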;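 further: higher means more PKAc released from R1A so a rise in polarization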
JMJD2C inh: human JMJD2C demethylase inhibition; actives 0.069% (n = 330,000); GST-JMJD2C(1-420) H3K9me3 demethylation, DELFIA europium; inhibition, % at 2.35 µM; Q9H3R0;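 active means more than half of a compound's replicate wells show inhibition beyond 50%, single wells judged on their own value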;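 further: signal counts dimethyl H3K9 product captured on neutravidin plate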
PKA-R2B activ: activators of human PKA-R2B complex. activation, % at 11.4 µM. PKA-R2B holoenzyme dissociation, Cy5-IP20 fluorescence polarization; R2B truncated from residue 108, S112A mutant; 0% DMSO only, 100% 113 µM cGMP. actives 0.079% (n = 340,000). AID 504700;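 active means activation above a cutoff set at the mean over all compounds plus 3 SD, cut at about 18% in these data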;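 further: higher means more holoenzyme dissociation and a rise in polarization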
PolyA inhibitor: yeast polyadenylation inhibition. S. cerevisiae SKY197-pL101 polyadenylation reporter, beta-gal luminescence; efflux-impaired pdr1/pdr3 knockout yeast; score 100 = 6 SD above DMSO. activity score, % at 12 µM. actives 0.02% (n = 300,000);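 active means lowest replicate activity score at least 50, where 100 means six control SD above control mean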;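 further: yeast exposed to compound for 9 h at 30 °C; higher score means more reporter readthrough which indicates perturbed polyadenylation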
R2B FP artifact: counter-screen for PKA-R2B activators: fluorescence polarization artifacts. shares compounds with PKA-R2B activ. FP artifact counterscreen. activation, % at 11.4 µM. actives 6% (n = 270). AID 504796; in the data active means activation above about 20%;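 further: Cy5 labelled IP20 peptide probe with compound but no PKA protein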
PKA-R2B confirm: confirmation of human PKA-R2B complex activators; activation, % at 11.4 µM; AID 504797; shares compounds with PKA-R2B activ; actives 9% (n = 270); fluorescence polarization, activation; in the data active means activation above about 19%
R1A FP artifact: fluorescence polarization artifact in PKA-R1A activator counter-screen | activation, % at 11.4 µM | actives 7% (n = 280) | Cy5-IP20 peptide alone, fluorescence polarization artifact counterscreen | shares compounds with PKA-R1A act;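 active means mean activation over triplicate runs exceeds the adjusted cutoff derived for the parent primary screen, cut at about 19% in these data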;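 further: no PKA protein present so any polarization rise reflects compound interference; higher means stronger polarization artifact and likely false positive in parent screen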
PKA-R1A confirm: PKA-R1A complex activation, confirmation | activation, % at 11.4 µM | shares compounds with PKA-R1A act | Cy5-IP20 fluorescence polarization, PKA-R1A holoenzyme dissociation | AID 504800 | actives 9% (n = 280);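 active means mean activation over replicate wells exceeds the adjusted hit threshold taken from the earlier primary screen, cut at about 20% in these data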
Target sequence (P00514 whole entry, looked up): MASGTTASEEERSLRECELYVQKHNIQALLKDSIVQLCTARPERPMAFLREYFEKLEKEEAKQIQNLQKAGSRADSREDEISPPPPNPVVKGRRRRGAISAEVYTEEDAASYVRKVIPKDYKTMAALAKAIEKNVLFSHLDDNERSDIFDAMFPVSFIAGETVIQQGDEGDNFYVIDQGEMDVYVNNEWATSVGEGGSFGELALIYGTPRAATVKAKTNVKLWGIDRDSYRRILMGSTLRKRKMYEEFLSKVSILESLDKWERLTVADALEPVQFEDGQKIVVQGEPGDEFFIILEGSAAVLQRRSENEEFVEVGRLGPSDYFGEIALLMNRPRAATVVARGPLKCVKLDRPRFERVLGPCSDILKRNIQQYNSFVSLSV
Numbers stand for hits; i = inactive; ? = inconclusive; nt = not tested or not shown; ! = not confirmed by another sample.

SMILES | V-ATPase pH | CR mimetic SO | PKA-R1A act | JMJD2C inh | PKA-R2B activ | PolyA inhibitor | R2B FP artifact | PKA-R2B confirm | others
CNC(=O)CSc1nc2nc(C)cc(C)n2n1 | i | i | i | i | i | i | nt | nt
CCN(c1ccc(OC)cc1)S(=O)(=O)c1cc(-c2cc(C)no2)ccc1C(C)C | i | i | i | i | i | i | nt | nt
CCCC(=O)Nc1ncnc2c1ncn2[C@@H]1O[C@@H]2COP(=O)(O)O[C@H]2[C@H]1OC(=O)CCC | i | i | 40.7 | i | 32.9 | i | i | 33.8 | R1A FP artifact=i;PKA-R1A confirm=37.2
O=C(N/N=C\c1cc2c(cc1Cl)OCO2)c1cccs1 | i | i | i | i | i | ? | nt | nt
O=C(COC(=O)c1cc([N+](=O)[O-])ccc1N1CCOCC1)Nc1c(Cl)cccc1C(F)(F)F | i | i | i | i | i | i | nt | nt
O=C(NCc1nc2ccccc2[nH]1)C1=C[C@H](c2ccc(Br)cc2)C[C@H](OCc2ccc(CO)cc2)O1 | i | i | 35.3 | i | 26.5 | i | 27.4 | 21.7 | R1A FP artifact=27.4;PKA-R1A confirm=26.8
Cn1c(SCC(=O)Nc2ccccc2Cl)nnc1C1CC1 | i | i | i | i | i | i | nt | nt
COc1ccc(-c2noc(CN(C(=O)c3ccc4c(c3)OCO4)C(C)C)n2)cc1OC | i | i | i | i | 19 | i | i | i
Cc1ccc(C(NC(=O)N2CCOCC2)C(Cl)Cl)cc1F (stereo not given) | i | i | i | i | 22 | i | i | i
Nc1ncnc2c1nc(Sc1ccc(Cl)cc1)n2[C@@H]1O[C@@H]2COP(=O)(O)O[C@H]2[C@H]1O | i | i | 106.8 | i | 106.4 | i | i | 101.0 | R1A FP artifact=i;PKA-R1A confirm=106.5
COc1ccc(-c2c(-c3cc(OC)cc(OC)c3)n(C)c3ccc(-c4ccc(N(C)C)nc4)cc23)cc1 | i | i | i | i | i | nt | nt | nt
Cc1ccc(N=Cc2c(O)[nH]c3ccccc23)c([N+](=O)[O-])c1 | i | i | i | i | 19 | i | i | i
Cc1ccc(NC(=O)C2CC(=O)n3c(nc4ccccc43)N2)cc1Cl (stereo not given) | i | i | i | i | i | i | nt | nt
Cc1nn(-c2ccccc2)c(C)c1NC(=O)COC(=O)c1ccccc1OC(F)F | i | i | i | i | i | i | nt | nt
COc1ccc(OC)c(-c2cc(-c3cccnc3)nc(N)c2C#N)c1 | i | i | i | i | 19.1 | i | i | i
CCCc1cc(=O)n2[nH]c(NCc3c(F)cccc3Cl)nc2n1 | i | i | 32.7 | i | 31.9 | i | 27.3 | 20.0 | R1A FP artifact=27.3;PKA-R1A confirm=28.1
Cc1nc2scc(C)n2c(=O)c1S(=O)(=O)Nc1ccc(F)cc1 | i | i | i | i | 21.7 | i | i | i
O=C(c1ccc(Br)cc1)N(Cc1nc2ccccc2c(=O)[nH]1)C1CCCC1 | i | i | i | i | i | i | nt | nt
Cc1cccc(-n2ncc3c(N4CC(C)CC(C)C4)ncnc32)c1 (stereo not given) | i | i | i | i | i | i | nt | nt
C=CCN=C1S/C(=C/c2cccc([N+](=O)[O-])c2)C(=O)N1CC=C | i | i | i | i | i | i | nt | nt
COc1ccc(C(=O)N/C(=C\c2cn(C)c3ccccc23)C(=O)N2CCN(C)CC2)cc1OC | i | i | i | i | i | i | nt | nt
O=C(COC(=O)Cc1ccc(Cl)cc1Cl)NC1CC1 | i | i | i | i | i | nt | nt | nt
CCCc1cc(=O)n2[nH]c(NCc3c(Cl)cccc3Cl)nc2n1 | i | i | i | i | 24.1 | i | 22.2 | i
COc1ccc(C(=O)/C(C#N)=N/Nc2ccc([N+](=O)[O-])cc2)cc1 | i | i | i | nt | i | i | nt | nt
Cc1ccc(N2CC(C)Cn3c2nc2c3c(=O)[nH]c(=O)n2C)cc1C (stereo not given) | i | i | i | i | i | i | nt | nt
SMILES | V-ATPase pH | CR mimetic SO | PKA-R1A act | JMJD2C inh | PKA-R2B activ | PolyA inhibitor | R2B FP artifact | PKA-R2B confirm | others
COCCCNC(=O)CCn1c(=O)c2ccccc2n(Cc2cccc([N+](=O)[O-])c2)c1=O | i | i | i | i | i | i | nt | nt
COc1ccc(N=Cc2c(O)[nH]c3ccccc23)cc1 | i | i | i | i | i | i | nt | nt
O=C(NCC1CCN(S(=O)(=O)c2ccccc2)CC1)Nc1ccccc1 | i | i | i | i | i | i | nt | nt
Cc1csc(NC(=O)CSC2=NS(=O)(=O)c3cc(F)ccc3N2)n1 | i | i | i | i | i | i | nt | nt
O=C1CCCC/C1=C/Nc1ccc2c(c1)OCO2 | i | i | i | i | i | i | nt | nt
C=CCn1c(SCN2C(=O)c3ccccc3C2=O)nc2ccc(Cl)cc2c1=O | i | i | i | i | 18.7 | i | i | i
NC(=O)CSc1nnc(COc2ccccc2)n1CCc1ccccc1 | i | i | i | i | 21.5 | i | i | i
Cc1cccc(C(=O)OCC(=O)N2CCCC2=O)c1O | i | i | i | i | i | nt | nt | nt
O=C(O)c1sccc1SCc1ccc(Cl)cc1Cl | i | i | i | i | 22.9 | i | i | i
Cc1ccccc1-c1nc(Cc2ccc(Cl)cc2)no1 | i | i | i | i | 19.3 | i | i | i
COC(=O)c1ccccc1NC(=O)NCc1cccnc1 | i | i | i | i | i | i | nt | nt
Brc1ccc2cccnc2c1 | i | i | i | i | 23 | i | i | i
COc1ccccc1C(=O)NC(CCSC)C(=O)NCc1ccncc1 (stereo not given) | i | i | i | i | 21 | nt | i | i
Cc1ccccc1NC(=O)Cc1nnc(SCC(=O)NC2CCCCC2)n1C | i | i | i | i | i | i | nt | nt
O=C1C2=C(SCCS2)C(=O)N1c1ccccc1 | i | i | i | i | 24.0 | i | i | i
Cc1cc(C(=O)c2ccccc2)c(NC(=O)CN2CCOCC2)s1 | i | i | i | i | 18.5 | i | i | i
Oc1ccccc1/C=N/Nc1ncc(Br)cn1 | i | i | i | i | 25.6 | i | i | i
O=C(Cc1ccc(Cl)cc1Cl)NC1CCCCCC1 | i | i | i | i | 22.6 | i | i | i
Cc1ccc2c(c1)N(CCC(=O)NCCCN1CCCC1)C(=O)C(C)O2 (stereo not given) | i | i | i | i | i | i | nt | nt
Cc1nc2sccn2c(=O)c1Br | i | i | i | i | i | i | nt | nt
O=C1CCC/C1=C/Nc1cccc(F)c1 | i | i | i | i | 19.0 | i | i | i
